Screening results deposited in PubChem BioAssay by SRMLSC.
Sampled rows, rich in hits. Any-hit rate of the full collection: about 6.5%.
A340 absorber = compound light absorbance at 340 nm, profiling panel, artefact control, biochemical, MLSMR library, data from PS, PMK, MK assays. fold change at 10 µM. compound absorbance at 340 nm, fold over control. 65,000 tested, under 10 active;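 active = at 10 µM dose, initial 340 nm absorbance at least 2 fold that of control wells; inactive = change under 2 fold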;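 also: initial absorbance extrapolated from kinetic A340 decline of NADH oxidation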
Fluor 339 460 = intrinsic fluorescence of library compounds, ex339/em460 – biochemical, MLSMR library, data from DPM-DC assay, artefact control, profiling panel; compound autofluorescence, ex339/em460 nm, NADH buffer; hits give high values; 1 = no-compound wells, NADH background; fluorescence fold increase at 10 µM; hit rate 5.5% among 65,000;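 active = at 10 µM, mean starting fluorescence two-fold or more over control wells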;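 also: signal is the first read of a kinetic run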
DPM-DC inhibit = S. pneumoniae DPM-DC inhibitors, primary screen, biochemical, PK/LDH-coupled NADH fluorescence | diphosphomevalonate decarboxylase (Streptococcus pneumoniae D39) | purified DPM-DC | calls only at 10 µM | hit rate 0.49% among 65,000;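 active = the 320 compounds with the highest percent inhibition in the single-dose primary screen, excluding strongly autofluorescent ones, cut at about 32% in these data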;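 also: kinetic rate of NADH fluorescence loss reporting ADP formed by the decarboxylase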
NADH coupling = inhibitors of PK/LDH coupling enzymes, profiling panel, artefact control, biochemical, MLSMR library; coupled PK/LDH NADH assays, four targets; IC50, µM (doses to about 10 µM); hit rate 0.02% among 65,000; AID 774, 2007;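 active = single-dose screening hits from any of four coupled enzyme assays that gave an IC50 when retested across doses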;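 also: the DPM-DC format reads NADH fluorescence rather than 340 nm absorbance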
Spn PMK inh = S. pneumoniae PMK inhibitors, primary screen, biochemical, mevalonate pathway, pilot trial included; inhibition, % at 10 µM; purified PMK, PK/LDH-coupled NADH absorbance 340 nm; AID 539, 2006; phosphomevalonate kinase (Streptococcus pneumoniae D39); hit rate 0.49% among 65,000;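 active = top-ranked compounds by inhibition in the single 10 µM screen, taking a fixed number of the strongest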
Spn MK inh = S. pneumoniae MK inhibitors, primary screen, biochemical, PK/LDH-coupled NADH absorbance. mevalonate kinase [Streptococcus pneumoniae D39]. purified MK, PK/LDH-coupled NADH absorbance 340 nm. inhibition, % at 10 µM. hit rate 0.48% among 65,000;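 active = ranked among the strongest by inhibition in the single 10 µM screen, a fixed top-ranked set picked for dose follow-up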
Hits are given with their value; . = inactive; / = no result shown; + = active, no number.

SMILES	A340 absorber	Fluor 339 460	DPM-DC inhibit	NADH coupling	Spn PMK inh	Spn MK inh
Brc1cnn(-c2nc(N3CCOCC3)nc(N3CCOCC3)n2)c1	.	.	.	.	.	.
CCN(CC)S(=O)(=O)c1cccc2c(N(C)C)cccc12	.	.	.	.	.	.
COC(=O)C1=C(N)OC2=C(C(=O)CC(C)(C)C2)C1c1cccs1 (centres undefined)	.	.	.	.	.	.
Cc1c(C(=O)COC(C)(C)C)[nH]c2ccccc12	.	.	.	.	.	.
O=c1c2c3nc4ccccc4nc3n(/N=C/c3ccco3)c2ncn1CCC1=CCCCC1	.	.	.	.	.	.
CC(=O)c1coc2ccc(OCC(=O)O)cc12	.	.	.	.	.	.
N#CCCCCN1c2cccc3cccc(c23)S1(=O)=O	.	3.7	/	.	.	.
Cc1cccn2c(=O)c3cc(C(=O)NC4CCCCC4)c(=N)n(CCN4CCOCC4)c3nc12	.	.	.	.	.	.
c1ccc2c(c1)nc(NCC1CCCO1)c1nnnn12 (centres undefined)	.	2.11	/	.	.	.
Cc1cc(C)c2c(n1)nn1c(N3CCN(c4ccccn4)CC3)cc(C)nc21	.	3	.	.	.	.
Cc1ccc(-c2c(C)c(-c3ccc(F)cc3)nc(N)c2C#N)o1	.	3	.	.	.	.
O=C(CCN1CCc2ccccc2CC1)c1ccc2c(c1)OCCO2	.	.	.	.	.	.
CCc1cc2c(CN3CCN(CCO)CC3)cc(=O)oc2cc1O	.	2.9	/	.	.	.
CCOC(=O)c1[nH]c2ccc(OC)cc2c1NC(=O)CN1CCSCC1	.	3.9	/	.	.	.
C(=N\C(/N=C/c1ccco1)c1ccco1)/c1ccco1	.	2.05	.	.	.	.
Cc1cc(C)c(S(=O)(=O)NCc2cn3c(C)csc3n2)cc1C	.	.	+	.	.	.
Cc1ccc(CCNC(=O)C2CCC(=O)N2C2CCCC2)cc1 (centres undefined)	.	.	.	.	.	.
COCCn1c(SCC(=O)NCc2ccc3c(c2)OCO3)nnc1-c1c[nH]c2ccccc12	.	.	.	.	.	.
COC(=O)c1ccc(-c2cc(C(=O)O)c3cc4c(cc3n2)OCCO4)cc1	.	4.89	/	.	.	.
COc1ccc(-c2cnn(-c3ccccc3)c2N)cc1OC	.	.	.	.	.	.
COc1cc2c(cc1OC)CN(C(=O)CSc1nnc(C)s1)CC2	.	.	.	.	.	.
COc1ccc(-c2nc3n(c(=O)c2C#N)CCCS3)cc1	.	2.03	.	.	.	.
COc1ccc(CCNC(=O)CN2CCCc3ccccc32)cc1OC	.	.	.	.	.	.
COCCN1C=C(C(=O)OC)C(c2ccc3c(c2)OCO3)C(C(=O)OC)=C1	.	2.13	/	.	.	.
CCN1c2ccccc2-c2nc3ccccc3n2C1c1ccccn1 (centres undefined)	.	3.8	/	.	.	.
SMILES	A340 absorber	Fluor 339 460	DPM-DC inhibit	NADH coupling	Spn PMK inh	Spn MK inh
COc1cc(NC(=O)c2ccc3c(c2)OCO3)c2ncccc2c1	.	3	+	.	.	.
Nc1c2c(nc3ccccc13)N(C1CCCCC1)CC2	.	2.32	/	.	.	49.0
O=C(c1c[nH]c2ccc(S(=O)(=O)N3CCOCC3)cc2c1=O)N1CCCC1	.	4.19	/	.	.	.
CN(Cc1ccccc1)c1nc2c(c(=O)[nH]c(=O)n2C)n1C	.	.	.	.	.	.
CCOC(=O)N1CCC(NC(=O)c2ccc(CS(=O)(=O)c3ccccc3C)o2)CC1	.	.	.	.	.	.
COC(=O)C1=C(C)NC2=C(C(=O)CC(C)(C)C2)C1c1cccc(C)n1 (centres undefined)	.	3.68	/	.	.	.
O=c1[nH]c(CSc2nnc(-c3ccncc3)n2Cc2ccco2)nc2ccccc12	.	.	.	.	.	.
O=C(NCCOc1ccccc1)c1ncn[nH]1	.	.	.	.	.	.
CNc1nc2sc3c(c2c(=O)n1C)CC(C)(C)SC3	.	2.2	.	.	.	.
CCOC(=O)c1ccc(NS(=O)(=O)c2cccc3nsnc23)cc1	.	.	.	.	.	.
O=C(NCc1ccccc1)NC1CC2CCC(C1)N2Cc1ccco1 (centres undefined)	.	.	.	.	.	.
Cc1ccc(-c2nnc3sc(-c4ccncc4)nn23)cc1	.	.	.	.	.	.
O=C(O)CCn1c(-c2ccccc2)cc2c1CCCC2=O	.	.	.	.	.	.
O=C(NCCc1ccccc1)C1CCCN(S(=O)(=O)c2cccs2)C1 (centres undefined)	.	.	.	.	.	.
CCOC(=O)c1c(SC)nc(SC)c2c1CCC2	.	.	.	.	.	.
COC(=O)c1ccc(Cn2cnc3c(sc4nc(N5CCOCC5)c5c(c43)CCCC5)c2=O)o1	.	.	.	.	.	.
O=C(O)c1[nH]c2ccccc2c1NS(=O)(=O)Cc1ccccc1	.	2.41	.	.	.	.
CCc1ccccc1NC(=O)c1cnc2scc(C)n2c1=O	.	.	.	.	.	.
CC1(C)Cc2nc3sc4c(SCC(=O)NCc5ccco5)ncnc4c3cc2CO1	.	.	.	.	.	.
CCCn1c(=NC(=O)c2ccncc2)c(C#N)cc2c(=O)n3cccc(C)c3nc21	.	3.6	/	.	.	.
CCOC(=O)C1CCCc2c1[nH]c1c(C(=O)O)cccc21 (centres undefined)	.	.	.	.	.	.
CS(=O)(=O)N1CCC(C(=O)c2cccc(Cl)c2)CC1	.	.	.	.	.	.
CCCCn1c(SCC2CCCCO2)nc2cc(S(N)(=O)=O)ccc21 (centres undefined)	.	.	.	.	.	.
CCOc1ccc(CC(=O)C2C(=O)CCCC2=O)cc1OCC	.	.	.	.	.	.
O=C(c1ccco1)N1CCN(S(=O)(=O)Cc2ccc(Cl)cc2)CC1	.	.	.	.	.	.
COc1ccc(OCC(O)Cn2c(Nc3cccc(C)c3)nc3c2c(=O)n(C)c(=O)n3C)cc1 (centres undefined)	.	.	.	.	.	.
CCOC(=O)CCSc1nc(C)c2ccccc2n1	.	.	.	.	.	.
CCOC(=O)c1c(C)n(C)c2ccc(OC)c(NS(=O)(=O)c3ccc(Cl)s3)c12	.	.	.	.	78	.
